JMJD2E inh: qHTS Assay for Inhibitors of Human Jumonji Domain Containing 2E (JMJD2E); Lysine-specific demethylase 4E (Homo sapiens), B2RXH2; hit rate 1.6% among 230,000; JMJD2E catalytic domain, FDH-coupled NADH fluorescence (FDH is formaldehyde dehydrogenase); Potency, µM (highest dose often 57.1 µM), for inactives: at the highest dose activity change, negative = inhibition, usual class: inhibitors; active means well fitted inhibition curve with a large enough effect, not every such curve was filed as active; inconclusive means small, poorly fitted or top-dose-only effect, or another doubt; inactive means no such curve, though single readings can be large or run the other way;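 further: 0% = wells with enzyme and -100% = buffer wells without enzyme; nearly all actives have a fitted effect of over 50% in size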
Target sequence (B2RXH2 1-337 limits assumed): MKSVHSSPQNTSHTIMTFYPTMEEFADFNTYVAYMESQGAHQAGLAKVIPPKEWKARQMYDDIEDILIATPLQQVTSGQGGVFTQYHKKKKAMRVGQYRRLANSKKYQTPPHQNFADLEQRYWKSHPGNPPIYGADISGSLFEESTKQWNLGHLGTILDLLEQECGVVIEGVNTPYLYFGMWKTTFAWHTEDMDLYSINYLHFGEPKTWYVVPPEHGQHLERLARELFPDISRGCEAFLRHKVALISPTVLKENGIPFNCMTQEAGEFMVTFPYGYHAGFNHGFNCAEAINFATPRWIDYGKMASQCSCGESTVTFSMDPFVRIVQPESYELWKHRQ
RECQ1 inh: qHTS Assay for Inhibitors of RecQ-Like Dna Helicase 1 (RECQ1); ATP-dependent DNA helicase Q1 (Homo sapiens), P46063; RECQ1 DNA unwinding, red fluorescence kinetic read; Potency, µM (doses to about 57.3 µM), without a hit: at the top dose activity, negative = inhibition, hits mostly inhibitors; hit rate 0.54% among 240,000; AID 2549, 2010;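 further: plate controls were vehicle for no effect and no enzyme for full effect; nearly all actives have a fitted effect of over 30% in size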
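50 nM RECQ1T1 preincubated 15 min with compound in Tris pH 8.0 buffer with MgCl2, DTT, Tween-20 and 2.5 ug/ml poly(dI-dC); started with 200 nM TAMRA/BHQ-2 forked duplex and 2 mM ATP. Unwinding read as fluorescence (525/598 nm), two reads 2 h apart.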
BLM inh: qHTS Assay for Inhibitors of Bloom's syndrome helicase (BLM); RecQ-like DNA helicase BLM (Homo sapiens), P54132; recombinant BLM DNA unwinding, fluorescence dequenching; Potency, µM (top dose mostly 56.1 µM), inactives show at the highest dose activity change, negative = inhibition, hits mostly inhibitors; hit rate 0.2% among 350,000;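 further: plate controls were vehicle for no effect and no enzyme for full effect; nearly all actives have a fitted effect of over 35% in size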
L3MBTL1 block: qHTS Assay for the Inhibitors of L3MBTL1; hit rate 0.66% among 230,000; AID 485360, 2010; Lethal(3)malignant brain tumor-like protein 1 (Homo sapiens), Q9Y468; AlphaScreen L3MBTL1–H3K9me1 peptide binding; Potency, µM (titrated, usually from 57.1 µM), for inactives: at the top dose activity, negative = inhibition, actives largely listed as inhibitors; further: nearly all actives have a fitted effect of over 60% in size
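First, the protein-peptide complex forms for 30 min at room temperature (L3MBTL1 50 nM, biotinylated H3K9me1 peptide 75 nM). Next, compounds are pin-transferred and incubated 30 min. Finally, AlphaScreen beads are added and read after 30 min.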
KAT2A inh: qHTS Assay for Inhibitors of GCN5L2; Histone acetyltransferase KAT2A (Homo sapiens), Q92830; GCN5L2 HAT assay, ThioGlo1 CoA-SH fluorescence; Potency, µM (highest dose often 58.9 µM), without a hit: top-dose activity change, negative = inhibition, hits mostly inhibitors; hit rate 0.21% among 390,000; AID 504327, 2011
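Compounds, pin-transferred from DMSO stocks, meet 20nM GCN5L2 for 15 min before the reaction begins with H3(1-25) peptide (75uM) and acetyl-CoA (70uM). Thiol-reactive ThioGlo1 reports CoA release over 20 min at room temperature.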
APEX1 inh: qHTS Assay for Inhibitors of the Human Apurinic/apyrimidinic Endonuclease 1 (APE1); DNA repair nuclease/redox regulator APEX1 (Homo sapiens), P27695; recombinant APE1, TAMRA/BHQ-2 abasic DNA cleavage fluorescence; Potency, µM (doses to about 65.8 µM), for inactives: at the highest dose activity change, negative = inhibition, usual class: inhibitors; hit rate 0.35% among 350,000; AID 2517, 2012;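 further: plate controls were vehicle for no effect and reference inhibitor for full effect; nearly all actives have a fitted effect of over 55% in size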
Target sequence (P27695 whole entry, looked up): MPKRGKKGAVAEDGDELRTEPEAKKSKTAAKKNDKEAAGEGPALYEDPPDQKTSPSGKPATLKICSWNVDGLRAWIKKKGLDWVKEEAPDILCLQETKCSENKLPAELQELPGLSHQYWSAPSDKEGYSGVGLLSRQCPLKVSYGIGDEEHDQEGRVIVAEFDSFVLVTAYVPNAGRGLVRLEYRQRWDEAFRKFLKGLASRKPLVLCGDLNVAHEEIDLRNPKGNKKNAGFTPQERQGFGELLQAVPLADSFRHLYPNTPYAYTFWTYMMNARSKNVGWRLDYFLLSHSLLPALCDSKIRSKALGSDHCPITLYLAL
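Kinetic fluorescence read (525 ex/598 em nm, three reads 60 s apart) of AP-site incision; signal = third minus first read. Enzyme 0.75 nM, dual-labelled THF duplex 50 nM, compound preincubation 15 min RT.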
* hit, by the source's call; i = inactive; ? = inconclusive; . = no result shown; ! = not active in a repeat; [ ] = dose if it differs, or a comment. Shown is part of a subset that was picked to be rich in hits. Unless noted, the call rests on the fitted dose curve; in most records, active means well fitted curve in the direction sought with a large enough effect; inconclusive means small, poorly fitted or top-dose-only effect, or another doubt; inactive means no such curve, though single readings can be large; an effect the other way counts as inactive or inconclusive. Unless noted, on the % scale 0 is the no-effect control and ±100 the full control effect; potency means the concentration at half of the fitted maximal effect.

SMILES	JMJD2E inh	RECQ1 inh	BLM inh	L3MBTL1 block	KAT2A inh	APEX1 inh
COc1ccc(-c2csc(N(CCCN(C)C)C(=O)c3ccccc3C)n2)cc1	.	.	5.1%	35.5µM*	-8.6%	37.3%
CCOC(=O)c1ccccc1NC(=O)c1cc2c(s1)-c1ccccc1SC2	.	.	-5.3%	.	-2.8%	.
O=[N+]([O-])c1cc(/C=N/N/C(=N/c2ccccn2)c2ccccn2)ccc1O	17.8µM*	3.2%	0.1%	?	0.7%	-1.3%
Cc1ccc(CSc2nnc(SCC(=O)N/N=C/C=C/c3ccccc3[N+](=O)[O-])s2)cc1	-8.8%	i	-2.9%	-13.4%	-0.7%	-0.1%
CCCCCCCCCCC/C=C\C(C)(C)/C=C\CCCC(=O)O	-7.8%	1.3%	-2.9%	.	7.94µM*	-1.7%
Oc1ccccc1/C=N/Nc1nc2ccccc2o1	28.2µM*	?	-6.5%	-10.8%	-10.8%	16.9%
CC1(C)S[C@@H]2[C@H](NC(=O)[C@H](N)c3ccccc3)C(=O)N2[C@H]1C(=O)O	?	20µM*!	?	-9.0%	-9.9%	10µM*!
Cc1cccc(N2CCN(C(=O)CSc3ccsc3[N+](=O)[O-])CC2C)c1 (centres undefined)	4.6%	-7.8%	-16.7%	31.6µM*	-26.5%	-0.9%
Cc1cc(O)c2c(c1O)C(=O)C(O)=C(O)C2=O	?	10µM*	-27.9%	.	.	6.31µM*
N#Cc1nc(-c2ccco2)oc1N1CCC(C(N)=O)CC1	3.55µM*	-6.4%	-2.4%	.	-13.4%	4.3%
Cc1ccccc1/C=C/c1cc[n+](C)cc1	25.1µM*	-7.7%	-5.7%	.	?	7.6%
c1ccc2c(c1)ccc1ccccc12	.	12.1%	.	4.7%	-2.5%	25.6%
COc1cc(C(Nc2ccccn2)c2ccc3ccc(C)nc3c2O)cc(OC)c1O (centres undefined)	22.4µM*	8.0%	-3.0%	-11.3%	-3.7%	22.1%
CC(=O)NC1C(OC2OC(CC(O)C3OC([N+]4=CCC(=O)NC4=O)C(O)C3O)C(O)C(O)C2NC(=O)/C=C/CCCCCCCCC(C)C)OC(CO)C(O)C1O (centres undefined)	.	24.6%	.	.	-8.1%	-3.1%
COC(=O)c1ccccc1	.	0.2%	.	.	.	20.4%
Nc1c(C(=O)Nc2cccc(C(=O)O)c2)sc2nc3c(cc12)CCCC3	.	.	-1.8%	.	-7.2%	0.2%
CCOc1cc(CNc2ccc(N3CCCCC3)cc2)cc(Br)c1OCC(=O)NC(C)(C)C	3.16µM*	-10.5%	-9.4%	28.2µM*	-9.6%	-0.9%
C=C1C=C(C(F)F)n2ncc(C(=O)NCc3ccccc3Cl)c2N1	.	.	.	.	.	39.6%
CC1(NC(=O)Cc2c(Cl)cccc2Cl)CCS(=O)(=O)C1 (centres undefined)	.	.	.	-5.5%	-1.9%	2.3%
Cc1cc(C(=O)NNC(=S)Nc2ccccc2)nn1C	8.91µM*	i	0.2%	-1.7%	-3.9%	-0.8%
CCCC1(C)C(C#N)(C#N)C1(C#N)C#N	.	.	.	.	-16.9%	.
CC(=O)Nc1cccc(OCc2ccc(S(=O)(=O)Cc3ccccc3)cc2)c1	9.2%	i	-3.1%	21.8%	-1.0%	?
O=C(CCN1C(=O)/C(=C\C=C\c2ccccc2)SC1=S)Nc1ccc(C(=O)O)cc1	.	.	?	.	?	13.4µM*
Cc1ccc(CNc2ccc(N3CCN(C(=O)OC(C)(C)C)CC3=O)cc2)cc1	.	.	.	.	.	21.0%
O=C(NOC(=O)c1ccccc1)c1ccccc1	-1.4%	-4.5%	-2.1%	6.7%	35.5µM*	5.9%
SMILES	JMJD2E inh	RECQ1 inh	BLM inh	L3MBTL1 block	KAT2A inh	APEX1 inh
O=C(CNC(=O)C1COc2ccccc2O1)N/N=C\c1ccccc1Cl (centres undefined)	.	.	0.0%	.	-3.8%	79.6%
NC(=S)N/N=C/c1cccc(O)c1O	35.5µM*	-9.6%	1.3%	28.2µM*	-6.4%	?
Cc1ccc(S(=O)(=O)c2nnn(CC(=O)Nc3ccccc3C)c2N)cc1	.	.	-12.8%	.	-2.8%	.
O=C(NCc1ccccc1)[C@]1(C(F)(F)F)C[C@H](CCCO)CCCO1	.	15.5%	5.7%	.	.	-4.4%
CCCCC/C=C\C/C=C\C/C=C\C/C=C\CCCCCC(=O)O	?	10.5%	-1.1%	.	-7.0%	-7.5%
O=[N+]([O-])c1c(NCCCO)cc(SCc2ccco2)c2nonc12	-7.7%	-5.0%	-19.1%	-3.4%	-6.2%	1.8%
O=C(O)c1ccc2ncsc2c1	14.1µM*	i	-7.1%	10µM*	-14.5%	2.4%
CC(=O)NC(c1ccc(C)cc1)c1cc([N+](=O)[O-])c2cccnc2c1O (centres undefined)	?	i	-9.8%	5.01µM*	-1.9%	-2.5%
Fc1ccc(NC(=S)Nc2cccc3cnccc23)cc1	-14.1%	i	22.4µM*	-17.1%	-0.1%	-7.6%
O=C(CSc1ncn[nH]1)CSc1ncn[nH]1	3.55µM*	-12.5%	1.2%	.	-6.2%	18.4%
CCCCCc1cc(=O)oc2c(C(CCN3CCCC3)c3cc(OC)c(OC)c(OC)c3)c(OC)cc(OC)c12 (centres undefined)	22.4µM*	i	1.6%	.	-20.0%	-3.3%
CN1CCN(Cc2c(O)ccc3cc(Br)ccc23)CC1	?	-12.9%	-14.5%	-26.4%	-9.3%	-2.6%
COc1cc(/C=N/Nc2nc(Nc3ccccc3)nc(-n3nc(C)cc3C)n2)cc(OC)c1OC	3.3%	-9.7%	-3.2%	-5.5%	-6.3%	17.7%
CC1=C(/C=C/C(C)=C\C=C\C(C)=C\C(=O)O)C(C)(C)CCC1	11.5%	7.0%	3.2%	.	5.5%	-2.3%
COc1c(O)cc(O)cc1O	-18.3%	3.6%	-10.0%	.	1.0%	15.8µM*
Oc1cccc(/C=N/NC(=S)Nc2cccnc2)c1O	22.4µM*	?	-19.9%	3.98µM*	-1.0%	?
COc1ccc2c(c1)c1c(n2C(C)=O)C(OC(C)=O)=NCC1	12.9%	1.9%	-4.6%	-2.1%	-11.4%	0.7%
CC(C)c1ccc(N2C(=O)/C(=C/N(C)C)SC2=S)cc1	-3.6%	31.6µM*	35.2%	.	-7.8%	28.2µM*
CCN(CCCNC(=O)C1CCCN(S(=O)(=O)c2cnc[nH]2)C1)c1ccccc1 (centres undefined)	-1.8%	-16.3%	2.6%	-4.9%	?	8.1%
CCC(=O)Nc1c(OC(=O)CC)ccc2c(C)cc(=O)oc12	3.98µM*	-13.9%	-1.3%	-5.0%	-2.8%	14.9%
COc1cccc(/C=N/NC(=O)CNC(=O)COc2ccccc2)c1O	8.91µM*	-3.7%	0.6%	-1.3%	-4.0%	-3.1%
